In PubChem BioAssay (EPA / NIEHS):
Several values for one entry are separate records, joined by “and”; a condition that tells them apart may be missing. Equal entries are not always repeated. Inconclusive results are not listed. Some structures have more than one record in an assay (separate samples or runs), and their calls can disagree. Activity calls are given as the source filed them. How the source made its calls, unless noted: active means hit-call score of the fitted dose curve at least 0.9, where 1 is the maximum; inconclusive means response in the unintended direction; inactive means score below 0.9.

Tests used:
[1] = test system: Sodium/Iodide Symporter (NIS), SLC5A5 (gene 6528); test: CPHEA_Stoker_NIS_Inhibition_RAIU: CPHEA's Radioactive Iodide Uptake (RAIU) Assay for Sodium/Iodide Symporter (NIS) Inhibition, Stoker and Laws Labs (AID 2283841)
In short: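 hNIS-HEK293T-EPA cells incubated 2 h at room temperature with compound (0.001–100 uM, 0.5% DMSO) and 329 pM final 125I in HBSS/10 mM HEPES, pH 7.4. Intracellular 125I counted; normalised to DMSO maximal uptake, triplicate, three biological replicates.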

[2] = CPHEA_Stoker_NIS_Cytotoxicity: Cytotoxicity Assessment for CPHEA's Radioactive Iodide Uptake (RAIU) Assay for Sodium/Iodide Symporter (NIS) Inhibition, Stoker and Laws Labs (AID 2283897);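 on AC50: active means loss of ATP signal versus DMSO meaning cytotoxicity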
In short: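 hNIS-HEK293T-EPA cells, human NIS expressed in HEK293T, treated 2 h with chemicals (0.001–100 uM, 0.5% final DMSO). ATP content read by CellTiter-Glo luminescence; loss of signal analysed relative to DMSO.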

[3] = CEETOX_H295R_11DCORT_noMTC: CeeTox H295R High-throughput Steroidogenesis Assay for 11-Deoxycortisol (11DCORT), maximum tolerated concentration (MTC) filtered results only (AID 2283911; active means hit-call score of the fitted dose curve at least 0.9, where 1 is the maximum; inactive means score below 0.9); settings: actives raise or lower the signal
In short: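 Steroidogenesis was stimulated in H295R cells with 10 uM forskolin for 48 h before a 48 h chemical exposure. Secreted 11-deoxycortisol was measured by tandem mass spectrometry and fitted bidirectionally against DMSO controls.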

[4] = CEETOX_H295R_OHPREG_noMTC: CeeTox H295R High-throughput Steroidogenesis Assay for OH-Pregnenolone (OHPREG), maximum tolerated concentration (MTC) filtered results only (AID 2283912; active means hit-call score of the fitted dose curve at least 0.9, where 1 is the maximum; inactive means score below 0.9); settings: actives raise or lower the signal
In short: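 Readout is HPLC-MS/MS quantification of 17alpha-hydroxypregnenolone released by forskolin-stimulated H295R cells over 48 h of chemical exposure, DMSO as baseline.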

[5] = CEETOX_H295R_OHPROG_noMTC: CeeTox H295R High-throughput Steroidogenesis Assay for OH-Progesterone (OHPROG), maximum tolerated concentration (MTC) filtered results only (AID 2283914; active means hit-call score of the fitted dose curve at least 0.9, where 1 is the maximum; inactive means score below 0.9); settings: actives raise or lower the signal
In short: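 Analysis uses all tested concentrations, without maximum-tolerated-concentration screening by MTT. H295R cells, forskolin-primed (10 uM, 48 h), receive chemical for 48 h; hormone in medium measured by HPLC-MS/MS, with bidirectional curve fitting against DMSO.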

[6] = CEETOX_H295R_CORTISOL_noMTC: CeeTox H295R High-throughput Steroidogenesis Assay for Cortisol, maximum tolerated concentration (MTC) filtered results only (AID 2283916; active means hit-call score of the fitted dose curve at least 0.9, where 1 is the maximum; inactive means score below 0.9); settings: actives raise or lower the signal
In short: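 H295R adrenal cells were pre-stimulated 48 h with 10 uM forskolin, then exposed 48 h to test chemical in 0.1% DMSO. Medium cortisol was measured by MTBE extraction and HPLC-MS/MS; bidirectional fit versus DMSO, concentrations not MTC-filtered.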

[7] = CEETOX_H295R_CORTIC_noMTC: CeeTox H295R High-throughput Steroidogenesis Assay for Corticosterone (CORTIC), maximum tolerated concentration (MTC) filtered results only (AID 2283917; active means hit-call score of the fitted dose curve at least 0.9, where 1 is the maximum; inactive means score below 0.9); settings: actives raise or lower the signal
In short: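 Forskolin-stimulated (10 uM, 48 h) H295R cells are dosed 48 h with chemical in DMSO (0.1% final); corticosterone change is quantified by HPLC-MS/MS and fitted bidirectionally against DMSO, unfiltered for MTT-derived MTC.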

[8] = CEETOX_H295R_DOC_noMTC: CeeTox H295R High-throughput Steroidogenesis Assay for DOC, maximum tolerated concentration (MTC) filtered results only (AID 2283918; active means hit-call score of the fitted dose curve at least 0.9, where 1 is the maximum; inactive means score below 0.9); settings: actives raise or lower the signal
In short: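 H295R cells prestimulated 48 h with 10 uM forskolin, then exposed 48 h to test chemical (0.1% DMSO final). Medium 11-deoxycorticosterone extracted with MTBE, quantified by HPLC-MS/MS; bidirectional fit versus DMSO, concentrations not MTC-filtered.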

[9] = target: Peroxisome proliferator-activated receptor gamma (Homo sapiens) (UniProt P37231); test: ATG_hPPARg_XSP2: Attagene TRANS-FACTORIAL Multi-Species (XSP2) HepG2 Assay for human Peroxisome Proliferator-activated Receptor gamma (PPARg) (AID 2283829);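 further: actives raise reporter mRNA above DMSO so AC50 reflects PPARg activation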
Chain of Peroxisome proliferator-activated receptor gamma (Homo sapiens) (P37231 whole entry, looked up, the tested form may be a part): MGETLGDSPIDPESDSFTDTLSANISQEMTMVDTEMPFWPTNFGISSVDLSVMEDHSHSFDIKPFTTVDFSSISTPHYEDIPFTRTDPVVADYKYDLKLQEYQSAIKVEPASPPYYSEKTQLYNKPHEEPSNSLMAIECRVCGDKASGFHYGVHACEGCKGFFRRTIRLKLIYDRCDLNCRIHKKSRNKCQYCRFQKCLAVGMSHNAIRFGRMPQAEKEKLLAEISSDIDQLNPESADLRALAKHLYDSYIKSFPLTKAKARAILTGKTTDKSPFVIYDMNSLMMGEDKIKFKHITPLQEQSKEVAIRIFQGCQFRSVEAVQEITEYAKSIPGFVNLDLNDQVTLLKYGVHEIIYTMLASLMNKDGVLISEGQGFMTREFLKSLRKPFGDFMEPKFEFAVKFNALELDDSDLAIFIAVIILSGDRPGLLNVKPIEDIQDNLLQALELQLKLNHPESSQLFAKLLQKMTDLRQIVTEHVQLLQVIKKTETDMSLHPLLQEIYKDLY
In short: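 After transfecting HepG2 with GAL4-UAS reporter constructs, cells are dosed for 24 h; total RNA is reverse-transcribed, PCR-amplified, FAM-labeled, HpaI-digested and resolved by capillary electrophoresis. Activity is measured as mRNA induction relative to DMSO.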

[10] = target: mouse Peroxisome Proliferator-activated Receptor gamma (PPARg), Pparg (gene 19016) (UniProt P37238); test: ATG_mPPARg_XSP2: Attagene TRANS-FACTORIAL Multi-Species (XSP2) HepG2 Assay for mouse Peroxisome Proliferator-activated Receptor gamma (PPARg) (AID 2283830);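 further: hits are gains in reporter mRNA above DMSO so AC50 marks activation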
Chain of mouse Peroxisome Proliferator-activated Receptor gamma (PPARg), Pparg (gene 19016) (P37238 whole entry, looked up, the tested form may be a part): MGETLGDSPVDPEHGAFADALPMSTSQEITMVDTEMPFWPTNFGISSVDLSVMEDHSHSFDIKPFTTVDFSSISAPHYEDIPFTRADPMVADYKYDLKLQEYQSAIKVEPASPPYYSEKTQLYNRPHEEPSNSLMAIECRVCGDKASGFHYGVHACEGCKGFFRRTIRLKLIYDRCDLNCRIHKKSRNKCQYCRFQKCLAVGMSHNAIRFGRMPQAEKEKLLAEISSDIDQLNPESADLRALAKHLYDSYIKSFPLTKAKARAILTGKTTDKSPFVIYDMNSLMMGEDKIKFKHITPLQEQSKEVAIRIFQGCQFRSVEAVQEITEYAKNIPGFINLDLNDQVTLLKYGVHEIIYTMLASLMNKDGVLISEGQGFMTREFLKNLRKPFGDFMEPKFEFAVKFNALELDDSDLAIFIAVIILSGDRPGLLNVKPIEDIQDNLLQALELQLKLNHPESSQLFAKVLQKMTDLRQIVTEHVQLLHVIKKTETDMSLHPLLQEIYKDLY
In short: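 Multiplexed TRANS reporter readout: after 24 h chemical exposure of transfected HepG2 cells (with 3 nM 6-alpha-fluorotestosterone, 1.5 nM norgestrel present), RNA reverse-transcribed, amplified, 6-FAM-labelled and resolved by capillary electrophoresis; mouse PPARg-Gal4 induction scored against DMSO.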

[11] = target: Nuclear receptor subfamily 1 group I member 2 (Mus musculus) (UniProt O54915); test: ATG_mPXR_XSP2: Attagene TRANS-FACTORIAL Multi-Species (XSP1) HepG2 Assay for mouse Pregnane X Receptor (PXR) (AID 2283831)
Chain of Nuclear receptor subfamily 1 group I member 2 (Mus musculus) (O54915 whole entry, looked up, the tested form may be a part): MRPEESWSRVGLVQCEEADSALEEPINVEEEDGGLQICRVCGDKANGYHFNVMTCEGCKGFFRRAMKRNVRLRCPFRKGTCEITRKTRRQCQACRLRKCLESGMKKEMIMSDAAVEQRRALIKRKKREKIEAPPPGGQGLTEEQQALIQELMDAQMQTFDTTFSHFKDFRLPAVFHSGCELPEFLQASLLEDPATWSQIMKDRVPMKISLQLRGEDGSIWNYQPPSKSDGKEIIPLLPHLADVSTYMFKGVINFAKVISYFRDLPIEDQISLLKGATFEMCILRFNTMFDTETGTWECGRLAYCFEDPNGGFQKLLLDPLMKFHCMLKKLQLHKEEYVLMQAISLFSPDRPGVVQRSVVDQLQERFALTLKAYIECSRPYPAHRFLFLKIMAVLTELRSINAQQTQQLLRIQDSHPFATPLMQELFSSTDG
In short: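 Reporter transcripts were quantified by RT-PCR, FAM primer extension, HpaI digestion and capillary electrophoresis after 24 h of chemical exposure in transiently transfected HepG2 cells carrying chimeric receptor-GAL4 constructs; DMSO served as baseline.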

[12] = target: zebrafish Thyroid Hormone Receptor alpha (TRa), thraa (gene 30670) (UniProt Q98867); test: ATG_zfTRa_XSP2: Attagene TRANS-FACTORIAL Multi-Species (XSP1) HepG2 Assay for zebrafish Thyroid Hormone Receptor alpha (TRa) (AID 2283832);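 further: actives raise zebrafish TRa-Gal4 reporter transcript above DMSO baseline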
Chain of zebrafish Thyroid Hormone Receptor alpha (TRa), thraa (gene 30670) (Q98867 whole entry, looked up, the tested form may be a part): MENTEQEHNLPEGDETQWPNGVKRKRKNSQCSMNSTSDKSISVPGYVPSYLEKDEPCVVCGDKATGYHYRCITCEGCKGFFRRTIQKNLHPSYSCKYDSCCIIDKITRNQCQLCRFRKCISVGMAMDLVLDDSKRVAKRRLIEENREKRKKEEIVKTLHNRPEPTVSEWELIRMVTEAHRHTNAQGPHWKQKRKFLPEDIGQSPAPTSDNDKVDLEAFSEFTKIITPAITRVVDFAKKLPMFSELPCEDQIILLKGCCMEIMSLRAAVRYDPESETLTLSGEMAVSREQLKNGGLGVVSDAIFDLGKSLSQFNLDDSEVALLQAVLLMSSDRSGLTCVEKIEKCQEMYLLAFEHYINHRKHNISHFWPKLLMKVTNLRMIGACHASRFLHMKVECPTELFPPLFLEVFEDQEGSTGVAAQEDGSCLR
In short: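 Multiplexed TRANS reporter format in HepG2; the medium also contained 3 nM 6-alpha-fluorotestosterone and 1.5 nM norgestrel. Reporter mRNA after 24 h read by RT-PCR and capillary electrophoresis, scored as induction over DMSO.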

[13] = test system: zebrafish Peroxisome Proliferator-activated Receptor gamma (PPARg), gene 557037; test: ATG_zfPPARg_XSP2: Attagene TRANS-FACTORIAL Multi-Species (XSP2) HepG2 Assay for zebrafish Peroxisome Proliferator-activated Receptor gamma (PPARg) (AID 2283833);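 further: actives increase reporter signal over DMSO so AC50 reflects activation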
In short: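 Multi-species TRANS format in HepG2, 24 h dosing; medium also contained 3 nM 6-alpha-fluorotestosterone and 1.5 nM norgestrel to stimulate androgen receptor. Zebrafish PPARg-GAL4 induced reporter mRNA was measured by RT-PCR/capillary electrophoresis.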

[14] = test system: turtle Thyroid Hormone Receptor, alpha (TRa), gene 101949057; test: ATG_trTRa_XSP2: Attagene TRANS-FACTORIAL Multi-Species (XSP1) HepG2 Assay for turtle Thyroid Hormone Receptor, alpha (TRa) (AID 2283834);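 further: hits raise reporter mRNA over the DMSO baseline so AC50 marks activators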
In short: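 Transfection of HepG2 with multiple reporter transcription units, then chemical dosing for 24 h. Total RNA was reverse-transcribed, reporter sequences PCR-amplified and FAM-labelled, then sized by capillary electrophoresis. DMSO served as baseline.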

[15] = ATG_M_61_XSP2: Attagene TRANS-FACTORIAL Multi-Species (XSP2) HepG2 Assay for M61 Transcription Factor (Internal Marker) (AID 2283835; active means hit-call score of the fitted dose curve at least 0.9, where 1 is the maximum; inactive means score below 0.9;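 further: reporter mRNA of an internal background marker read by RT-PCR and capillary electrophoresis; active means a rise in signal above the DMSO baseline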)
In short: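 Signal was mRNA induction detected as fluorescence after RT-PCR and capillary electrophoresis, analysed in the gain direction with DMSO as baseline. HepG2 cells transiently carrying reporter constructs received chemicals for 24 h.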

[16] = target: zebrafish Thyroid Hormone Receptor beta (TRb), thrb (gene 30607) (UniProt Q9PVE4); test: ATG_zfTRb_XSP2: Attagene TRANS-FACTORIAL Multi-Species (XSP1) HepG2 Assay for zebrafish Thyroid Hormone Receptor beta (TRb) (AID 2283836)
Chain of zebrafish Thyroid Hormone Receptor beta (TRb), thrb (gene 30607) (Q9PVE4 whole entry, looked up): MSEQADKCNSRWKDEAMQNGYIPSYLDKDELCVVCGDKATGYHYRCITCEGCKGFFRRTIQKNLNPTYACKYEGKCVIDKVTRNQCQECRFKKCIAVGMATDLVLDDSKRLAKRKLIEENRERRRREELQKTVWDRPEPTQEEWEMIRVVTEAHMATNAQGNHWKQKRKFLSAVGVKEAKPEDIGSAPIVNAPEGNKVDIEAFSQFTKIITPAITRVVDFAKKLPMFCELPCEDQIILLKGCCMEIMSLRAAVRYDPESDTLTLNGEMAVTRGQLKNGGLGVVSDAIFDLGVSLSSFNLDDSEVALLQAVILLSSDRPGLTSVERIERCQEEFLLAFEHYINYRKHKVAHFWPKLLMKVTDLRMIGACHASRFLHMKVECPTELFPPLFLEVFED
In short: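 Multiplexed trans-activation in HepG2 cells, 24 h treatment, with reporter mRNA read by RT-PCR and capillary electrophoresis. Gain-of-signal against DMSO.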

[17] = ATG_XTT_Cytotoxicity_XSP2: Cytotoxicity Assessment in the Attagene TRANS-FACTORIAL Multi-Species (XSP2) HepG2 Assay (AID 2283837)
In short: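 XTT-based cell number read-out in human HepG2 liver cells carrying transfected reporter units, measured 24 h after chemical dosing. Activity is signal loss versus DMSO baseline.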

[18] = target: human Thyroid hormone Receptor alpha (TRa), THRA (gene 7067) (UniProt P10827); test: ATG_hTRa_XSP2: Attagene TRANS-FACTORIAL Multi-Species (XSP2) HepG2 Assay for human Thyroid hormone Receptor alpha (TRa) (AID 2283838)
Chain of human Thyroid hormone Receptor alpha (TRa), THRA (gene 7067) (P10827 whole entry, looked up, the tested form may be a part): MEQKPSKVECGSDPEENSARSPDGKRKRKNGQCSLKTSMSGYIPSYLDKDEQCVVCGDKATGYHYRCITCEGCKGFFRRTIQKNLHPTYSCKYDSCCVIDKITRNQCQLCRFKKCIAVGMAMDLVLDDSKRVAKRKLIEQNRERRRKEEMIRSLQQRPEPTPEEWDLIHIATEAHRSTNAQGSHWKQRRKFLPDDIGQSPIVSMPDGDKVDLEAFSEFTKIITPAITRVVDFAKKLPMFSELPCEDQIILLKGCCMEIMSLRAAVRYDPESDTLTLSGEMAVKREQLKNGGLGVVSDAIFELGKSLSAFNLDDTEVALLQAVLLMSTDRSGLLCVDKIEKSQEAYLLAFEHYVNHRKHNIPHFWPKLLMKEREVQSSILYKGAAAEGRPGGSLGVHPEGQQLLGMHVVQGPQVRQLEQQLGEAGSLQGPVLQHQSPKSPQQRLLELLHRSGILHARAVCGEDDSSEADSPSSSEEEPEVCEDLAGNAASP
In short: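 Gain-of-signal in reporter mRNA, relative to DMSO, after 24 h dosing of transfected HepG2; quantitation by RT-PCR fragment analysis on capillary electrophoresis.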

[19] = target: frog Thyroid hormone Receptor alpha (TRa), thra-a (gene 397942) (UniProt P15204); test: ATG_frTRa_XSP2: Attagene TRANS-FACTORIAL Multi-Species (XSP2) HepG2 Assay for frog Thyroid hormone Receptor alpha (TRa) (AID 2283839)
Chain of frog Thyroid hormone Receptor alpha (TRa), thra-a (gene 397942) (P15204 whole entry, looked up, the tested form may be a part): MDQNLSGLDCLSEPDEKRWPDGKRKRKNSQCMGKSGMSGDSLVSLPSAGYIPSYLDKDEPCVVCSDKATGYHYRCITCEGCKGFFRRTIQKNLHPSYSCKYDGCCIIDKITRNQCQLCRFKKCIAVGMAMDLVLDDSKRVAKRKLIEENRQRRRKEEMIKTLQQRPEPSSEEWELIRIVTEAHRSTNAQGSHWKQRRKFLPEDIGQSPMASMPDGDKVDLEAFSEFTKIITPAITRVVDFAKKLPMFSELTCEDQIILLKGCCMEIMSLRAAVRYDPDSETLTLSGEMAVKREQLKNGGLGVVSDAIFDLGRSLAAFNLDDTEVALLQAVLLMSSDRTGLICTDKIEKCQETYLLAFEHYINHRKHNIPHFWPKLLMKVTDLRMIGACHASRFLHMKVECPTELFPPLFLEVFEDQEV
In short: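 Transfect HepG2 with multiple reporter units (GAL4-UAS), dose chemical, incubate 24 h. Isolate RNA, reverse-transcribe, PCR-amplify reporter, label with 6-FAM by primer extension, digest with HpaI, run capillary electrophoresis; induction scored against DMSO.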

[20] = target: human Thyroid hormone Receptor beta (TRb), THRB (gene 7068) (UniProt P10828); test: ATG_hTRb_XSP2: Attagene TRANS-FACTORIAL Multi-Species (XSP2) HepG2 Assay for human Thyroid hormone Receptor beta (TRb) (AID 2283840);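 further: actives raise reporter mRNA so potency reflects agonist-like gain of signal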
Chain of human Thyroid hormone Receptor beta (TRb), THRB (gene 7068) (P10828 whole entry, looked up, the tested form may be a part): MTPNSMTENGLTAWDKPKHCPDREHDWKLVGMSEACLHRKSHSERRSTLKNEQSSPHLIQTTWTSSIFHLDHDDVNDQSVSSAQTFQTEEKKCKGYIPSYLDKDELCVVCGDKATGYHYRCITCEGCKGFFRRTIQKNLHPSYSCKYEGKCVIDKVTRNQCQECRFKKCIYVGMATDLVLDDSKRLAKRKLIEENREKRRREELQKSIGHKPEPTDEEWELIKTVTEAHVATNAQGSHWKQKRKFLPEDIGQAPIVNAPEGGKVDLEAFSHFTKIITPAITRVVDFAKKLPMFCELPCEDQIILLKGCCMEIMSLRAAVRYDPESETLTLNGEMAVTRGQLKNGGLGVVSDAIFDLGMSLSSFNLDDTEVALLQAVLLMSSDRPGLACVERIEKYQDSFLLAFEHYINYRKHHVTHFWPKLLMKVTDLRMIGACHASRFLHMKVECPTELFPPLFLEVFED
In short: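 Transient transfection of human HepG2 with multi-species NR-Gal4/GAL4-UAS reporter constructs; 24 h compound treatment; RNA isolation, reverse transcription, PCR and HpaI digest; capillary electrophoresis of labeled fragments; activity fitted upward versus DMSO.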

Measured: AC50

CC(C)(OOC(C)(C)c1ccccc1)c1ccccc1
inactive: [1] | [2]

C=CCc1ccc2c(c1)OCO2
inactive: [3] | [4] | [5] | [6] | [7] | [8]

O=[N+]([O-])c1ccc(Oc2ccc(Cl)cc2Cl)cc1
active: [9] 16 µM and 10.8 µM | [10] 16.9 µM and 27.2 µM | [11] 4.29 µM and 2.99 µM
not listed: [3] | [4] | [5] | [6] | [7] | [8]
inactive: all other assays above

Nc1ccc(Cl)cc1N
inactive: [2]
active: [1] 50 µM

CN(C)c1ccc(C(=O)c2ccc(N(C)C)cc2)cc1
inactive: [1] | [2]

Cc1cc(N=Nc2ccccc2C)ccc1N
inactive: [1] | [2]

Clc1ccc(C(c2ccc(Cl)cc2)C(Cl)(Cl)Cl)cc1
active: [10] 100 µM | [11] 4.54 µM
inactive: [9] | [12] | [13] | [15] | [16] | [18] | [19] | [20] | [2]

c1ccc2c(c1)oc1ccccc12
inactive: [1] | [2]

CC(C)(C)C(O)(CCc1ccc(Cl)cc1)Cn1cncn1 (centres undefined)
active: [11] 4.58 µM and 5.55 µM
not listed: [1] | [3] | [4] | [5] | [6] | [7] | [8] | [19]
inactive: all other assays above

CCC[CH2][Sn]([Cl])([CH2]CCC)[CH2]CCC
inactive: [12] | [13] | [14] | [15] | [16] | [18] | [19]
active: [20] 0.649 µM | [1] 8.22 µM | [2] 3.44 µM

CCNS(=O)(=O)C(F)(F)C(F)(F)C(F)(F)C(F)(F)C(F)(F)C(F)(F)C(F)(F)C(F)(F)F
inactive: [1] | [2]

Clc1ccc(C(c2ccc(Cl)cc2)C(Cl)Cl)cc1
inactive: [9] | [10] | [12] | [13] | [15] | [20] | [1] | [2]
active: [11] 7.95 µM

ClC1=C(Cl)[C@]2(Cl)[C@H]3[C@H]([C@@H]4C=C[C@H]3C4)[C@@]1(Cl)C2(Cl)Cl
inactive: [1] | [2]

Brc1ccc(Oc2ccccc2)cc1
inactive: [1] | [2] | [3] | [4] | [5] | [6] | [7]

CCCCC(CC)COC(=O)c1ccc(C(=O)OCC(CC)CCCC)c(C(=O)OCC(CC)CCCC)c1 (centres undefined)
active: [11] 100 µM
inactive: [9] | [10] | [11] | [12] | [14] | [16] | [17] | [18] | [19] | [20]
